This passage reports activation, Potency and activity change, negative = inhibition results from PubChem BioAssay (NCATS).

Experiment [1] deals with Cellular tumor antigen p53 (Homo sapiens) (UniProt P04637). Description: Primary qHTS for small molecule compounds that upregulate eGFP-tagged delta133p53alpha (in N-terminal) cells. (AID 2060322). Further: nearly all actives have a fitted effect of over 75% in size. Further: potency means the concentration at half of the fitted maximal effect.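 On activation: cells pre-induced with doxycycline then dosed without doxycycline; series mostly up to about 56 µM; 0% = DMSO vehicle and 100% = reference activator.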 The conditions noted are these: NCI-H358 eGFP-delta133p53alpha fluorescence, 24 h; activation: active compounds read high. The method in brief:
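NCI-H358 cells pre-induced 24 h with 10 ng/ml doxycycline for eGFP-delta133p53alpha, plated dox-free and exposed 24 h at 37C to titrated compounds. Fixed, Hoechst-stained; gated GFP peak intensity by laser scanning cytometry, normalized to DMSO (0%) and 57.5 uM 5-azacytidine (100%).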

The target of experiment [2] is Aldehyde dehydrogenase, mitochondrial (Homo sapiens) (UniProt P05091). Description: qHTS for Inhibitors of the Aldehyde Dehydrogenase Family (ALDH2) Primary screen (AID 2061308).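 Further: plate controls were vehicle for no effect and reference inhibitor for full effect; nearly all actives have a fitted effect of over 55% in size.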
Experiment [3] deals with Retinaldehyde dehydrogenase 3 (Homo sapiens) (UniProt P47895). As to the kind of experiment: qHTS for Inhibitors of the Aldehyde Dehydrogenase Family (ALDH1A3) Primary screen (AID 2061315).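 Further: plate controls were DMSO vehicle for no effect and reference inhibitor for full effect.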

Inconclusive results are not listed. Unmarked numbers belong to inactive results. Active and inactive are the calls of the source. The call rests on the fitted dose curve; in most records, active means well fitted curve in the direction sought with a large enough effect; inconclusive means small, poorly fitted or top-dose-only effect, or another doubt; inactive means no such curve, though single readings can be large; an effect the other way counts as inactive or inconclusive.

Sequence of Cellular tumor antigen p53 (Homo sapiens) (P04637 whole entry, looked up): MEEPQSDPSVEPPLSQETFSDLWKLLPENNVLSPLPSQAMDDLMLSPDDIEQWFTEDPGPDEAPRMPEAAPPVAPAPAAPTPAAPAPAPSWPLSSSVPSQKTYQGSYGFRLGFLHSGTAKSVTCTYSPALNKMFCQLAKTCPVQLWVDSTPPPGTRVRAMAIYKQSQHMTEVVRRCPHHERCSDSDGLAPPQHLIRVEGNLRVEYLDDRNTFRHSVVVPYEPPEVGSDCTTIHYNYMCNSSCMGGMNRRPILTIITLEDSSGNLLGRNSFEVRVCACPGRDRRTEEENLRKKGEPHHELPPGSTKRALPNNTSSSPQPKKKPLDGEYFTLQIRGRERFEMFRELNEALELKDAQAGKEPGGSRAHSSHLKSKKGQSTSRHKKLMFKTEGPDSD

Turning to `C/C=C(\C)C(=O)OC1C=C(C)CC(OC(=O)c2ccc(O)cc2)C2C1(C)CCC2(O)C(C)C` (stereo not drawn), the activation in experiment [1] was -7.63%. Besides, the Potency result in experiment [2] and in experiment [3] was “inactive” throughout.
Consider `CC1=C(C)C(=O)OC(C(C)C2C(O)CC3C4C5OC5C5(O)CC(OC6OC(CO)C(O)C(O)C6O)CC(O)C5(C)C4CCC32C)C1` (stereo not drawn), for which, in experiment [1], the activation is -6.87%. The Potency entry in experiment [2] and in experiment [3] was “inactive” in each case.
`Cc1nc2c(C(F)(F)F)cccc2nc1-c1ccc(-c2cccc(S(C)(=O)=O)c2)cc1`: in experiment [1], the activation was -2.68%. Moreover, the Potency result in experiment [2] and in experiment [3] was “inactive” throughout.
In the case of `Cn1nnc(-c2ccc(-c3ccc(N4C[C@H](CO)OC4=O)cc3F)cn2)n1`, the activation in experiment [1] is -5.36%. Further, the Potency entry in experiment [2] and in experiment [3] was “inactive” throughout.
For `COc1ccc(-n2[nH]c3c(cnc4ccccc43)c2=O)cc1`, the activation in experiment [1] was -9.55%. Further, the Potency result in experiment [2] and in experiment [3] was “inactive” throughout.
Turning to `NC(N)=N/N=C/c1ccccc1Cl`, the activation in experiment [1] was 3.67%. In addition, the Potency entry in experiment [2] and in experiment [3] was “inactive” in each case.
Consider `CC(C)=CCc1cc(O[C@@H]2O[C@H](CO[C@@H]3OC[C@](O)(CO)[C@H]3O)[C@@H](O)[C@H](O)[C@H]2O)ccc1O`, for which the activation in experiment [1] was 22.1%. For the same molecule, the Potency entry in experiment [2] and in experiment [3] was “inactive” each time.
As to `C=C1CC[C@H]2[C@@](C)(CCC[C@@]2(C)C(=O)O)[C@@H]1CCC(C)CCO` (stereo partly drawn), in experiment [1], the activation was 9.16%. In addition, the Potency result in experiment [2] and in experiment [3] was “inactive” throughout.
`C=C1C[C@]23C[C@H]1CC[C@H]2[C@@]12CC[C@H](O)[C@@](C)(C(=O)O1)[C@H]2[C@@H]3C(=O)O`: the activation in experiment [1] is 5.34%. Moreover, the Potency result in experiment [2] and in experiment [3] was “inactive” throughout.
Consider `COC(=O)CCSCc1ccc(-c2onc(C)c2NC(=O)OC(C)c2ccccc2Cl)cc1` (stereo not drawn), for which, in experiment [1], the activation is -5.25%. Also, the Potency entry in experiment [2] and in experiment [3] was “inactive” in each case.
With `O=C1C=CC2OC(c3ccccc3)C(O)C2O1` (stereo not drawn), in experiment [1], the Potency is 30.1 µM (active). The Potency entry in experiment [2] and in experiment [3] was “inactive” throughout.
As to `COC(=O)C1(C)CCC2(C(=O)O)CCC3(C)C(=CCC4C5(C)CC(O)C(OC6OCC(O)C(O)C6O)C(C)(CO)C5CCC43C)C2C1` (stereo not drawn), the activation in experiment [1] is -6.11%. Further, the Potency entry in experiment [2] and in experiment [3] was “inactive” each time.
As to `CC1CCCCCCCc2cc(O)cc(O)c2C(=O)O1` (stereo not drawn), the activation in experiment [1] was -3.57%. The Potency result in experiment [2] and in experiment [3] was “inactive” each time.
As to `C[C@@]1(C(=O)O)CCC[C@@]2(C)C3=CC[C@H]4C[C@@]3(CC[C@H]12)CC4(O)CO` (stereo partly drawn), in experiment [1], the activation was -2.29%. Also, the Potency entry in experiment [2] and in experiment [3] was “inactive” throughout.
On to `CC(=O)O[C@@H]1[C@H](O[C@@H]2O[C@@H](CO)[C@H](O)[C@H]2O)[C@@H](O[C@@H]2O[C@@H](C)[C@H](O[C@@H]3OC[C@@H](O)[C@H](O)[C@H]3O)[C@@H](O)[C@H]2O)[C@H](OC(=O)[C@]23CCC(C)(C)C[C@H]2C2=CCC4[C@@]5(C)CC[C@H](O[C@@H]6O[C@H](C(=O)O)[C@@H](O)[C@H](O)[C@H]6O[C@@H]6O[C@H](CO)[C@H](O)[C@H](O)[C@H]6O)[C@@](C)(C=O)C5CC[C@@]4(C)[C@]2(C)C[C@H]3O)O[C@@H]1C` (stereo partly drawn), for which, in experiment [1], the activation is 0.893%. Besides, the results for the activity change, negative = inhibition in experiment [2] and in experiment [3] were -0.326% [at 11.2 µM] and -1.8% [at 11.2 µM], respectively.
Regarding `CC1(C)CC2C(C1)C(C)(O)C13CC1(COC3=O)C2O` (stereo not drawn), the activation in experiment [1] is 8.93%. For the same molecule, the Potency entry in experiment [2] and in experiment [3] was “inactive” throughout.
Take `CC(C)=CCc1cc2c(cc1O)OC[C@H]1c3ccc(O)cc3O[C@@H]21`: the activation in experiment [1] was -3.82%. For the same molecule, the Potency entry in experiment [2] and in experiment [3] was “inactive” throughout.
On to `COc1cc(O)c([C@@H](CC(=O)N2CC(C)CC(C)C2)c2ccc3c(c2)OCO3)c(OC)c1` (stereo partly drawn), for which the activation in experiment [1] was 28.3%. For the same molecule, the Potency result in experiment [2] and in experiment [3] was “inactive” in each case.
Turning to `CC1(C)CC[C@]2(C(=O)O)CC[C@]3(C)C(=CCC4[C@@]5(C)C[C@H](O)[C@H](O[C@@H]6OC[C@H](O)[C@H](O)[C@H]6O)[C@@](C)(CO)C5CC[C@]43C)[C@@H]2C1` (stereo partly drawn), in experiment [1], the activation was -9.16%. For the same molecule, the Potency entry in experiment [2] and in experiment [3] was “inactive” throughout.
For `O=C(O)[C@H]1Cc2ccccc2CN1`, the activation in experiment [1] was 6.21%. Further, the activity change, negative = inhibition in experiment [2] was 6.47% [at 5.59 µM]; in experiment [3] it was -14.2% [at 5.59 µM].
Regarding `O=S(=O)(Nc1ccc(C(O)(C(F)(F)F)C(F)(F)F)cc1)c1cccs1`, in experiment [1], the activation is -12.3%. The Potency entry in experiment [2] and in experiment [3] was “inactive” in each case.
For the molecule `CC1(C)CC[C@]2(C(=O)O[C@@H]3O[C@H](CO)[C@@H](O)[C@H](O)[C@H]3O)CC[C@]3(C)C(=CCC4[C@@]5(C)C[C@@H](O)[C@H](O)[C@](C)(C=O)C5CC[C@]43C)[C@@H]2[C@@H]1O` (stereo partly drawn), the activation in experiment [1] was -0.893%. The Potency result in experiment [2] and in experiment [3] was “inactive” each time.
Take `CCOc1ncc(S(=O)(=O)N2CCN(CC)CC2)cc1-c1nc2c(CC)n(CCOC)nc2c(=O)[nH]1`: the activation in experiment [1] is -9.07%. The Potency result in experiment [2] and in experiment [3] was “inactive” in each case.
Turning to `COC1=CC(=O)CC(C)C12Oc1cc(OC)cc(O)c1C2=O` (stereo not drawn), the activation in experiment [1] was 16.8%. The Potency entry in experiment [2] and in experiment [3] was “inactive” throughout.
`Cc1cc(N2CCCCC2)nc2ccccc12`: the activation in experiment [1] is 13.7%. The Potency result in experiment [2] and in experiment [3] was “inactive” throughout.
With `CC1(C)CC[C@]2(C(=O)O[C@@H]3O[C@H](CO[C@@H]4O[C@H](CO)[C@@H](O)[C@H](O)[C@H]4O[C@@H]4O[C@H](CO)[C@H](O)[C@H](O)[C@H]4O)[C@@H](O)[C@H](O[C@@H]4O[C@H](CO)[C@@H](O)[C@H](O)[C@H]4O)[C@H]3O)CC[C@]3(C)C(=CCC4[C@@]5(C)CC[C@H](O[C@@H]6OC[C@@H](O)[C@H](O)[C@H]6O)[C@@](C)(C(=O)O)C5CC[C@]43C)[C@@H]2C1` (stereo partly drawn), the activation in experiment [1] is 1.53%. For the same molecule, the activity change, negative = inhibition in experiment [2] was 6.97% [at 11.2 µM]; in experiment [3] it was 11.9% [at 11.2 µM].
